Shown are actives, neighbours in structure and some others; about 15% of the full set was active somewhere.
Pf growth 96h = inhibits malaria parasite growth, 96 h; P. falciparum luciferase reporter growth, 96 h; AID 504834; 320,000 tested, 6.9% active; Potency, µM (doses to about 28.7 µM), actives largely listed as inhibitors
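96 h incubation, 37 C, 5% CO2, of luciferase-reporter P. falciparum-infected RBCs (2% hematocrit, 0.05% parasitemia final) with test compounds; endpoint luminescence.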
SARS PLP yeast = blocks SARS-CoV papain-like protease in a yeast assay. S. cerevisiae expressing SARS-CoV PLpro, growth rescue. Potency, µM (titrated, usually from 32.9 µM), hits mostly activators. 330,000 tested, 0.19% active. AID 485353; calls by dose curve; also: nearly all actives have a fitted effect of over 55% in size
Pf growth 48h = inhibits P. falciparum growth in the first generation, 48 h. P. falciparum luciferase growth in erythrocytes, 48 h. Potency, µM (titrated, usually from 28.7 µM), hits mostly inhibitors. 310,000 tested, 5.9% active. AID 504832
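A one-generation exposure of luciferase-tagged malaria parasites in RPMI 1640/Albumax erythrocyte culture, 37 C and 5% CO2. Inhibition is inferred from decreased luminescence after adding detection reagent.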
Sm TGR block = inhibitors of Schistosoma mansoni thioredoxin glutathione reductase | Q962Y6 | purified TGR, DTNB reduction, TNB absorbance 405 nm | Potency, µM (titrated, usually from 114 µM), usual class: inhibitors | 360,000 tested, 3% active; also: nearly all actives have a fitted effect of over 60% in size
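Kinetic colorimetric format: TGR-catalysed, NADPH-driven DTNB reduction monitored via TNB absorbance. Enzyme dispensed at 20 nM; compound exposure 15 min at room temperature before reaction start.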
HCV inh = inhibitors of hepatitis C virus infection | Potency, µM (doses to about 41.8 µM), most hits filed as inhibitors | Huh7.5.1 HCVcc-Cre infection, luciferase reporter, 44 h | 340,000 tested, 3.4% active
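Reporter virus HCVcc-Cre (~0.5 moi) infects cells exposed to compound; seeding density 1,000 cells/well with 4 h settling beforehand. Luminescence, 15 sec read, taken 44 h post-infection following a 15 min RT substrate incubation.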
HCMV inh = blocks human cytomegalovirus replication. HFF cells, HCMV-luciferase reporter, 72 h; stronger effect = lower value. activity change, negative = inhibition, % at 57.5 µM. 410,000 tested, 4.5% active. AID 1259415; in the data active = activity change below about -60%; inconclusive = no clear call, values can overlap the other calls; inactive = above about -39%
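Screen run at 2 compound doses on HFFs infected with reporter HCMV, MOI 1 PFU/cell. Luciferase activity from cell lysates at 72 h post infection gave inhibition relative to buffer-only and Salinomycin wells.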
Hits are given with their value; 0 = inactive; ? = inconclusive; - = no result shown. Unless noted, calls follow the shape of the dose curve; as a rule, active = well fitted curve in the direction sought with a large enough effect; inconclusive = small, poorly fitted or top-dose-only effect, or another doubt; inactive = no such curve, though single readings can be large; an effect the other way counts as inactive or inconclusive.

SMILES	Pf growth 96h	SARS PLP yeast	Pf growth 48h	Sm TGR block	HCV inh	HCMV inh
CCCc1c(O)nc(SCCN(CC)CC)n(C(=O)c2ccccc2)c1=O	13µM	0	?	0	0	0
COc1ccc(NC(=S)N2CCN(S(=O)(=O)c3ccccc3)CC2)cc1	10.4µM	0	0	0	0	0
CCCCCCCC(=O)N/N=C/c1ccc([N+](=O)[O-])o1	?	0	?	?	?	?
C=CCN1C(=O)/C(=C\c2ccc(N3CCOCC3)o2)C(=O)NC1=S	?	0	0	50.1µM	0	0
COc1ccccc1CNC(=O)CCC(=O)N1Cc2ccccc2Oc2ncccc21	-	-	-	0	-	0
COc1cccc(NC(=O)COc2ncnc3sc(C)c(C)c23)c1	-	0	0	0	0	0
O=C(C(=O)N1CCN(c2ccc(F)cc2)CC1)c1cn(CC(=O)N2CCOCC2)c2ccccc12	13µM	0	0	0	0	0
O=C(Nc1ccccc1-c1nc2ccccc2[nH]1)c1ccc(N2C(=O)CCC2=O)cc1	?	0	?	0	10µM	0
O=C(CSc1ncnc2sc3c(c12)CCCC3)c1ccco1	0	0	0	0	?	0
CCN(c1ncnc2c1cnn2-c1cccc(Cl)c1)C1CCCCC1	-	-	-	0	-	?
Cc1cc2ccccn2c1C(=O)c1cccc([N+](=O)[O-])c1	0	0	0	0	0	?
COC(=O)Cc1c(C)c2ccc(OC3CCCCC3=O)c(C)c2oc1=O (centres undefined)	0	0	0	0	?	?
Cc1nc(C(C)N(C)Cc2c(C(=O)N3CCCCC3)nc3c(C)cccn23)c(C)s1 (centres undefined)	10µM	0	?	0	0	0
CCOc1ccc(-c2c[n+]3c(n2-c2ccccc2)CCCCC3)cc1	0.93µM	0	1.2µM	0	?	-98
CCSc1nnc(NC(=O)C(C)(C(F)(F)F)C(F)(F)F)s1	?	0	0	0	?	-65.9
COc1ccc(C(=O)CSc2nnc(-c3cccnc3)n2Cc2ccco2)cc1	0	0	0	56µM	0	0
COc1ccc(-n2c(SCc3ccccc3)nc3c([nH]c4ccccc43)c2=O)cc1	-	-	-	0	-	0
O=C(OCc1nnc(-c2cccs2)o1)C1=NN(c2ccccc2)C(=O)CC1	0	0	0	0	0	0
CC(=NNC(=O)c1ccncc1)c1cc(Cl)ccc1Cl	-	-	-	-	0	0
NC(=O)CSc1nnnn1-c1ccc(OC(F)(F)F)cc1	0.185µM	0	0	0	0	0
Clc1ccc(CN2C3=NCCN3c3ccccc32)cc1Cl	0	0	?	0	10µM	0
Cn1c(N)c(C(=O)CSc2nnc(C3CC3)n2N)c(=O)n(C)c1=O	0	0	0	0	0	0
OC(CN1CCN(c2cccc(C(F)(F)F)c2)CC1)c1c[nH]c2ccccc12 (centres undefined)	?	0	?	0	0	0
Cc1cccn2c(=O)c3cc(C(=O)NCCc4ccccc4)c(=N)n(CC4CCCO4)c3nc12 (centres undefined)	0	0	2.33µM	0	0	0
CCCCCNc1nc(N2CCCC2)c2c(c1C#N)CCN(C)C2	0	0	4.15µM	0	?	0
SMILES	Pf growth 96h	SARS PLP yeast	Pf growth 48h	Sm TGR block	HCV inh	HCMV inh
CCOc1ccc(CNC(=O)c2ccc(Sc3ccc(Cl)cc3)c(NC(C)=O)c2)cc1OC	0	0	0	0	13µM	0
CC1CCCCC12NC(=O)N(CC(=O)OCC(=O)N(C)C1CCCCC1)C2=O (centres undefined)	0	0	0	0	0	0
COCC1CCCCN1C(=O)c1ccc2oc(CCCc3ccccc3)nc2c1 (centres undefined)	0	0	?	0	?	0
CC(=O)N1CCc2c(sc3c2c(=O)n(CCc2ccccc2)c(=O)n3Cc2ccc(F)cc2)C1	-	-	-	0	-	-60.6
COc1ccc(Br)c(Cn2c(C)c(C(=O)NCCC#N)sc2=O)c1	-	-	-	-	-	0
CCOC(=O)/C=C/[C@@H](CC(C)C)NC(=O)C(F)(F)F	-	-	-	-	-	0
CCN(CC)S(=O)(=O)c1cc(NC(=O)c2ccc(-n3cncn3)c([N+](=O)[O-])c2)ccc1C	15µM	0	13µM	0	11µM	-84
NS(=O)(=O)c1ccc(NC(=S)Nc2ccc(S(=O)(=O)N3CCCC3)cc2)cc1	0	0	0	25µM	0	0
CC1CCCCN1C(=O)CSc1nnc(-c2ccco2)n1C (centres undefined)	0	0	0	0	0	0
COc1ccc(CNC(=O)CCS(=O)(=O)c2ccc3c(c2)oc(=O)n3C)cc1	8.28µM	0	0	0	0	0
CCCCOc1ccc(NC(=O)CN2CCN(CC)CC2)cc1	0	0	0	0	?	0
CC(C(=O)NC(=O)NC1CCCCC1)N1CCN(c2ccc(O)cc2)CC1 (centres undefined)	17µM	0	?	0	0	0
COc1ccc(CCNC(=O)CSC(=O)c2ccccc2)cc1OC	?	0	0	0	0	-60
Cc1ccc(N(Cc2ccco2)C(=O)c2cccc(S(=O)(=O)N(C)C)c2)cc1	0	0	?	0	0	0
Cn1cc(/C=N\NC(=O)c2cccs2)c2ccccc21	5.9µM	0	0	0	0	0
CCc1ccc(C(=O)c2cnc3ccc(F)cc3c2S(=O)(=O)c2ccccc2)cc1	-	-	-	0	-	0
O=C(O)c1nc(-c2ccccc2)c(C(=O)NC2CC2)[nH]1	-	-	-	-	-	0
CSc1nn(Cc2ccc(Br)cc2)c(N(C(C)=O)C(C)=O)c1S(=O)(=O)c1ccccc1	-	-	-	0	-	?
CCCCOc1ccc(NC(=O)CN2CCN(C(=O)OCC)CC2)cc1	?	0	9.3µM	0	0	0
CC1=CC(C)(C)N(S(=O)(=O)c2ccc(C)cc2)c2ccccc21	10µM	0	-	0	0	?
Cc1ccc(-c2nc(CS(=O)(=O)CC(=O)N3CCCCCC3)c(C)o2)cc1	?	0	0	?	?	?
CSc1nc(C)nc(N/C=C(\C#N)S(=O)(=O)c2ccccc2Cl)n1	0	0	0	0	0	0
Cc1cc(C(=O)N/N=C/c2cccc(OC(=O)c3cccc(Br)c3)c2)n[nH]1	0	0	0	0	0	-71.2
COc1ccc(Nc2cc(C(=O)NCCCN(C)Cc3ccccc3)c3ccccc3n2)cc1	-	-	-	0	-	-93.4
CC(C)(C)C(=O)Nc1ccc(C(=O)NCc2cccnc2)cc1	-	-	0	0	0	0
O=C(NCc1cccnc1)c1csc([C@@H]2O[C@H](CO)[C@H](O)[C@H](O)[C@H]2O)n1	-	-	-	-	-	0
COc1ccc(-n2c(-c3ccc(Br)cc3)c[n+]3c2SC(C)C3)cc1 (centres undefined)	?	0	0.33µM	0	0	-96
NC(=O)Cn1c(=O)n(CCC(=O)Nc2ccc(F)cc2)c(=O)c2sccc21	0	0	0	0	0	0
O=C(Nc1cccc(Cl)c1)c1ccc(NCCCN2CCOCC2)c([N+](=O)[O-])c1	0	0	?	0	10µM	?
COc1ccc2[nH]c(CN3CCC(CO)(CCOc4ccccc4)CC3)c(C)c2c1	?	0	?	0	10µM	?
